Compound activity from PubChem.
Most compounds without a hit are left out; they make up all but 0.5% or so of the library.
AddAB inh: growth inhibition of E. coli expressing H. pylori AddAB, primary screen, AddAB inhibitor project, absorbance. inhibition, % at 11.9 µM. AID 435030, 2010. actives 0.29% (n = 330,000); in the data active means inhibition above about 12%
E coli growth-1: E. coli V3065 growth inhibition, primary screen, counter-screen for AddAB inhibitor project, absorbance, OD600 | 18 h | inhibition, % at 11.9 µM | AID 449728, 2010 | actives 0.27% (n = 330,000);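 active means inhibition above the campaign's mean inhibition across all tested compounds plus 3 SD, cut at about 9.9% in these data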;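 further: uninfected addAB+ strain grown without phage in ampicillin broth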
Tat transport: E. coli Tat export inhibitors, primary screen, MC4100, TorA-mCherry reporter, fluorescence, single point. inhibition, % at 10 µM. actives 0.036% (n = 340,000). AID 488895, 2010;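 active means mean replicate inhibition at least 50% and at least half of replicates individually reaching 50%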;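 further: exported cargo escapes ClpAP degradation while cytoplasmic cargo is degraded and loses fluorescence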
phage Ecoli inh: growth loss of phage-infected E. coli, primary screen, RecBCD inhibitor project, absorbance, with phage, HTS; inhibition, % at 11.9 µM; actives 0.26% (n = 360,000); AID 651602, 2012; in the data active means inhibition above about 11%
E coli growth-2: E. coli growth inhibition, primary screen, OD600. Escherichia coli growth, 23 h; active compounds read low. OD600 absorbance (test concentration not listed). actives 0.21% (n = 330,000). AID 1053175, 2014;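 active means OD600 absorbance below the run mean of sample wells minus 3.6 SD, in any replicate, cut at about 0.56 in these data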
Of the large screens only hits and unclear results are named; the others gave an inactive call; ! = not confirmed by another sample.

CC(O)COc1ccc(C(=NO)c2ccccc2)cc1 (stereo not drawn)	none (no result: AddAB inh, E coli growth-1, Tat transport, phage Ecoli inh)
O=C(O)c1cccc(NN=Cc2cc(Br)cc(Br)c2O)c1	none (no result: AddAB inh, E coli growth-1, Tat transport, phage Ecoli inh)
O=[N+]([O-])c1ccc(N=Nc2c(Cl)cc(O)cc2Cl)cc1	E coli growth-2 0.4
O=C(NC(=S)NNC(=O)c1cnccn1)c1ccc(F)cc1	E coli growth-2 0.405
c1ccc(N2CCN(Cc3ccnc4ccccc34)CC2)cc1	none
CN(C)CCCNCCCCNC(=O)C=NO	none (no result: AddAB inh, E coli growth-1, Tat transport, phage Ecoli inh)
N#CC(c1ccc(Cl)cc1)c1ccc2c(C(F)(F)F)cc(C(F)(F)F)nc2n1 (stereo not drawn)	phage Ecoli inh 15
COc1ccc(C=NOCc2ccccc2C#N)c(OC)c1	none (no result: AddAB inh, E coli growth-1, Tat transport, phage Ecoli inh)
COc1ccc2c(c1)OC(c1cccc(C(F)(F)F)c1)C(OC(=O)Nc1ccc(OC(F)F)cc1)C2=O (stereo not drawn)	none (no result: AddAB inh, E coli growth-1, Tat transport, phage Ecoli inh)
COc1ccc(C=NNc2cc(C)nc3ccccc23)cc1	E coli growth-2 0.49 (no result: AddAB inh, E coli growth-1, Tat transport, phage Ecoli inh)
N#CC(=NNc1ccccc1[N+](=O)[O-])C(N)=S	none (no result: AddAB inh, E coli growth-1, Tat transport, phage Ecoli inh)
COc1cccc2c1OCCC2=NNC(=O)C(C)Oc1ccc([N+](=O)[O-])cc1 (stereo not drawn)	none (no result: AddAB inh, E coli growth-1, Tat transport, phage Ecoli inh)
N#Cc1ccc(NC(=O)NN2CCCCCC2)cc1	E coli growth-2 0.53 (no result: AddAB inh, E coli growth-1)
Cc1cnnn1-c1ccc(C(=O)CCl)cc1	E coli growth-2 0.508
FC(F)(F)c1cccc(NC(=S)Nc2ccc(Cl)c(Cl)c2)c1	E coli growth-2 0.401
FC(F)(F)c1cc(CCN2CCNCC2CC2CCCCC2)cc(C(F)(F)F)c1 (stereo not drawn)	E coli growth-2 0.46 (no result: AddAB inh, E coli growth-1, Tat transport, phage Ecoli inh)
COc1cccc(/C=N/Nc2ccnc(=O)[nH]2)c1O	E coli growth-1 12.7 (no result: E coli growth-2)
COc1ccc(C)c2sc(=NC(=O)c3ccc(C(C)=O)cc3)n(C)c12	none
Nc1nc(F)nc2c1ncn2C1OC(CO)C(O)C1O (stereo not drawn)	E coli growth-2 0.45! (no result: AddAB inh, E coli growth-1, Tat transport, phage Ecoli inh)
CCCc1cc(=O)n2[nH]cc(-c3ccc(Cl)cc3)c2n1	E coli growth-2 0.35 (no result: AddAB inh, E coli growth-1)
O=C(NN=Cc1cccn1-c1ccccc1)c1ccncc1	none (no result: AddAB inh, E coli growth-1, Tat transport, phage Ecoli inh)
Cc1ccc(S(=O)(=O)NN=C(c2ccccc2)c2cccnc2)cc1	none (no result: AddAB inh, E coli growth-1, Tat transport, phage Ecoli inh)
CCOc1ccc(Cc2onc3c2C(=O)CC(C)(C)C3)cc1OCC	none
CCn1c(C)nc2cc(C(=O)N/N=C/c3ccc(O)c(O)c3O)ccc21	phage Ecoli inh 21.1 (no result: AddAB inh, E coli growth-1, E coli growth-2)
NC(=S)NN=Cc1cn(CCC(=O)O)nc1-c1cccc(Br)c1	none (no result: AddAB inh, E coli growth-1, Tat transport, phage Ecoli inh)
O=C1c2cccc3c([N+](=O)[O-])ccc(c23)C(=O)N1c1ccccn1	none
O=C(O)c1cccc(NC(=S)NC(NC(=O)c2ccco2)C(Cl)(Cl)Cl)c1 (stereo not drawn)	none
O=C(CSc1nc2ccc(Cl)cc2[nH]1)Nc1ccc2c(c1)CCC2	none (no result: E coli growth-2)
O=C(OC[C@H]1O[C@@H](OC(=O)c2cc(O)c(O)c(OC(=O)c3cc(O)c(O)c(O)c3)c2)[C@H](OC(=O)c2cc(O)c(O)c(OC(=O)c3cc(O)c(O)c(O)c3)c2)[C@@H](OC(=O)c2cc(O)c(O)c(OC(=O)c3cc(O)c(O)c(O)c3)c2)[C@@H]1OC(=O)c1cc(O)c(O)c(OC(=O)c2cc(O)c(O)c(O)c2)c1)c1cc(O)c(O)c(OC(=O)c2cc(O)c(O)c(O)c2)c1	AddAB inh 28, E coli growth-1 30 (no result: Tat transport, phage Ecoli inh, E coli growth-2)
CN(C)CCOc1ccc(-c2c(-c3ccccc3)sc3ccccc23)cc1	E coli growth-2 0.34
Oc1c(CN2CCN(c3ccccc3)CC2)cc(Br)c2cccnc12	E coli growth-2 0.46
CCOC(=O)Cc1csc(NC(=O)C2CCCN(S(=O)(=O)c3cnc[nH]3)C2)n1 (stereo not drawn)	AddAB inh 24, E coli growth-1 14
c1ccc2c3c([nH]c2c1)-c1[nH]ncc1CC3	none
CC(=O)NC(c1cccc([N+](=O)[O-])c1)c1ccc2cccnc2c1O (stereo not drawn)	none (no result: AddAB inh, E coli growth-1, E coli growth-2)
C=C(C)CNC(=S)NN=C(C)c1ccc(OC)cc1	none (no result: AddAB inh, E coli growth-1, Tat transport, phage Ecoli inh)
CCN1/C(=C/c2ccc3cc(C)cc(C)c3[n+]2CC)Sc2cc(C)ccc21	E coli growth-2 0.124 (no result: AddAB inh, E coli growth-1)
CC(C)c1ccc2c(c1)C(N1CCNCC1)Cc1ccc(F)cc1S2 (stereo not drawn)	E coli growth-2 0.13 (no result: Tat transport)
C/C=C1\NC(=O)[C@H](CC(N)=O)N(C)C(=O)C([C@@H](C)O)NC(=O)C(CCCc2ccc(OC)cc2)NC(=O)[C@H](C(C)C)NC(=O)/C(=C\C)NC(=O)[C@H](O)[C@@H](C[C@@H](O)CCCCCCC)NC(=O)[C@H](C)NC(=O)CN(C)C(=O)[C@H](CCC(N)=O)NC1=O (stereo partly drawn)	E coli growth-2 0.52 (no result: AddAB inh, E coli growth-1)
COc1ccc(/C=C2\SC(=O)N(CCNC(=O)C3CC(=O)N(c4ccccc4)C3)C2=O)cc1 (stereo not drawn)	E coli growth-1 12
CCN1/C(=C/c2ccc3cc(C)ccc3[n+]2CC)Sc2ccc3sccc3c21	E coli growth-2 0.326 (no result: phage Ecoli inh)
CCC1OC(=O)C(C)C(OC2C[C@@](C)(OC)C(O)C(C)O2)C(C)C(OC2OC(C)CC(N(C)C)C2O)[C@](C)(OC)CC(C)C(=O)C(C)C(O)[C@]1(C)O (stereo partly drawn)	E coli growth-2 0.387 (no result: AddAB inh, E coli growth-1, Tat transport, phage Ecoli inh)
O=C(COc1ccccc1)NC1C(=O)N2C(C(=O)O)=C(Cl)CSC12 (stereo not drawn)	none
O=C(COc1cccc2cccnc12)Nc1nccs1	none
COc1ccc(-c2ccc(-c3noc(-c4ccccc4OC)n3)c(OC)n2)cc1	Tat transport 53
Nc1cccc([N+](=O)[O-])c1	none
OC(CNCCC1C=Nc2ccccc21)Cn1c2ccc(Cl)cc2c2cc(Cl)ccc21 (stereo not drawn)	E coli growth-2 0.054
CCn1c(CCn2c3ccccc3c3ccccc32)n[nH]c1=S	Tat transport 50
CCOC(=O)c1csc(N)n1	none
NC(=NCCCCCCN=C(N)N=C(N)Nc1ccc(Cl)cc1)N=C(N)Nc1ccc(Cl)cc1	E coli growth-2 0.0625 (no result: AddAB inh, E coli growth-1, Tat transport, phage Ecoli inh)
O=C(NNc1ccc(O)cc1)c1ccc(Br)cc1	E coli growth-2 0.436
O=C(Oc1cccc2cccnc12)c1cccc([N+](=O)[O-])c1	none
Nc1c(Cl)ncnc1N/N=C/c1ccnc2ccccc12	none (no result: E coli growth-2)
Cc1cc2cc(CCNC(=O)c3ccc(Br)o3)c(=O)[nH]c2cc1C	E coli growth-1 12.0
c1ccc(CCNc2ccnc3cc4ccccc4cc23)cc1	E coli growth-2 0.5 (no result: AddAB inh, E coli growth-1)
Oc1ccc(C[C@@H]2CNCCN2CCc2cc(C(F)(F)F)cc(C(F)(F)F)c2)cc1	none (no result: E coli growth-2)
